GLD-1 RNA inh: GLD-1-TGE RNA interaction inhibition (C. elegans). 320,000 compounds, 0.44% hits. purified GLD-1 + fluorescein TGE RNA, fluorescence polarization. Q17339. inhibition, % at 5.96 µM;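 active means percent inhibition above a per-plate cutoff, the plate mean of test compounds plus 3 SD, cut at about 30% in these data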
Target sequence (Q17339 whole entry, looked up): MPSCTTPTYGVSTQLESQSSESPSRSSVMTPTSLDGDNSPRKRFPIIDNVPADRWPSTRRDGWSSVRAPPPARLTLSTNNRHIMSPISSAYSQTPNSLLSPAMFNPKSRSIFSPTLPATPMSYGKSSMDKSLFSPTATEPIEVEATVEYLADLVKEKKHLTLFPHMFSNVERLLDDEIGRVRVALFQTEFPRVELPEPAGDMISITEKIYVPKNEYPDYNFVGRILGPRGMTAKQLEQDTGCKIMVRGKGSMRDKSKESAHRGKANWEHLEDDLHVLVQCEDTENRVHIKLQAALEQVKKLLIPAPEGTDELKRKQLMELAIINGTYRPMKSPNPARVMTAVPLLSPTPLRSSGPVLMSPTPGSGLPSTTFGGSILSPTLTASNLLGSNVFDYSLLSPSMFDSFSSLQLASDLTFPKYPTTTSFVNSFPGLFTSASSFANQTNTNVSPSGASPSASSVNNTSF
Mcl1 Noxa PPI: disrupts binding of human Mcl-1 to Noxa peptide; Q07820; TR-FRET Mcl-1/Noxa peptide binding, 2 h; inhibition, % at 21.7 µM; 220,000 compounds, 1.5% hits; AID 1022;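 active means compounds that cut the protein-peptide binding signal by more than 50% relative to plate controls in a single-dose test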;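 further: His-tagged Mcl-1 with rhodamine Noxa BH3 peptide and terbium anti-His antibody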
MCL1-BIM inh: inhibitors of human MCL1 binding to BIM-BH3 peptide | Q07820 | GST-MCL1 / FITC-Bim-BH3 fluorescence polarization | inhibition, % at 10.9 µM | 320,000 compounds, 0.68% hits | AID 2057;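 active means inhibition above the mean inhibition of all tested compounds plus 3 SD, set per campaign, cut at about 40% in these data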;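 further: higher means more loss of mP so more displacement of Bim peptide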
Mcl1-Bid inh: disrupts binding of human Mcl-1 to Bid peptide; inhibition, % at 21.7 µM; Q07820; TR-FRET Mcl-1/Bid-Dy647 peptide binding, 1536-well; 220,000 compounds, 0.97% hits; AID 1021;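 active means compounds that cut the binding signal by more than half at the single screening dose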;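 further: His-tagged Mcl-1 with europium anti-His antibody binding Bid BH3 peptide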
Bcl-xL primary: blocks human Bcl-xL binding to Bim BH3 peptide. GST-Bcl-xL / FITC-Bim BH3 peptide fluorescence polarization. AID 2129. inhibition, % at 10.9 µM. Q07817. 320,000 compounds, 0.7% hits;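 active means inhibition above the mean of all tested compounds plus 3 SD, cutoff set per campaign, cut at about 30% in these data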;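 further: inhibitors lower millipolarization by displacing the labeled peptide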
Bim-Mcl-1: inhibitors of Bim-Mcl-1 interaction, human; Bead-based flow cytometry, Bim peptide-Mcl-1 binding; inhibition, % at 10 µM; Q07820; AID 1009; 190,000 compounds, 0.1% hits; in the data active means inhibition above about 40%
Numbers stand for hits; . = inactive; / = no result shown. Rows were chosen to be rich in hits. Some 2.3% of all compounds tested hit in one or more screens of this group.

SMILES | GLD-1 RNA inh | Mcl1 Noxa PPI | MCL1-BIM inh | Mcl1-Bid inh | Bcl-xL primary | Bim-Mcl-1
CCCCC(=O)Nc1nc2ccc(C(=O)OC)cc2s1 | . | . | . | . | . | .
CC(OC(=O)Cc1c(F)cccc1Cl)C(=O)NC1(C#N)CCCCC1 (centres undefined) | . | / | . | / | . | /
CCCCCCc1ccc(N2C[C@H](C)[C@@H](CC(=O)NCc3ccccc3)C2=O)cc1 | 40.7 | / | . | / | . | /
N#C/C(=C\C=C\c1ccccc1[N+](=O)[O-])C(=O)NC1CCCCC1 | . | . | . | . | . | .
O=C(NCC1CCCO1)c1ccc(Cn2c(=S)[nH]c3ccccc3c2=O)cc1 (centres undefined) | . | 81 | . | . | . | .
CN(CC(=O)Nc1ccc(F)cc1)C(=O)CSc1nc2ncc(Cl)cc2[nH]1 | . | 67 | . | . | . | .
COc1cccc(-n2nnc3c(=O)n(CC(=O)NC4CCCC4)cnc32)c1 | . | 52.0 | . | . | . | .
Oc1[nH]c2ccccc2c1N=Nc1ccccc1F | . | . | . | . | . | .
Cc1ccc(-c2cc(C(F)F)nc(S(C)(=O)=O)n2)cc1 | . | . | . | . | . | .
CC(=O)n1cc([C@@H]2C=C(C(=O)N3CCN(Cc4ccc5c(c4)OCO5)CC3)O[C@H](OCCCCO)C2)c2ccccc21 | . | . | . | . | . | .
O=C(N/N=C/c1ccc(F)cc1)c1c(O)c2ccccc2[nH]c1=O | . | . | . | . | . | .
O=C(/C=C/c1ccc(Cl)cc1)NC(=S)Nc1ccc(NC(=O)c2ccco2)cc1 | . | . | . | 56 | . | .
COc1cc(C)c(CNc2ccc(OC)c(OC)c2)cc1C | . | . | . | . | 36 | .
COc1ccccc1/C=C/C=N/NC(=O)c1cc(-c2ccco2)[nH]n1 | . | 61.6 | . | . | . | /
CCCCN1C(=O)N(C)C2NC(=O)NC21 (centres undefined) | . | . | . | . | . | .
COc1ccc(C2=NN(C(=O)/C=C/c3ccccc3)C(c3ccccc3)C2)c(OC(C)=O)c1 (centres undefined) | . | . | . | . | . | .
Cc1cccc(NC(=O)CN2C(=O)/C(=C3\SC(=S)N(CC4CCCO4)C3=O)c3ccccc32)c1 (centres undefined) | . | / | . | / | . | /
O=C(O)/C=C/C(=O)N1CCc2ccccc21 | . | . | . | . | . | .
COCc1cc(=O)[nH]c(N2CCN(Cc3ccc4c(c3)OCO4)CC2)n1 | . | / | . | / | . | /
COc1cc(C2C(C#N)=C(N)Oc3cc(C)oc(=O)c32)cc(OC)c1OC (centres undefined) | . | . | . | . | . | /
C/C(=C\c1ccco1)C1C(C#N)=C(N)Oc2n[nH]c(-c3ccccc3)c21 (centres undefined) | . | 69.2 | . | . | . | .
CCN(CC)C(=O)CN1CCN(c2ncccn2)CC1 | . | . | . | 56 | . | .
Cc1cc(CC(=O)O)c2oc(-c3ccoc3)cc(=O)c2c1 | . | / | 47 | / | 38 | /
COc1ccc(Cl)cc1NC(=O)COC(=O)C1COc2ccccc2O1 (centres undefined) | . | / | . | / | . | /
CCCCC1=CC2=C(c3ccco3)C(=O)C(C)(OC(=O)c3ccc(OC)cc3)C(=O)C2=CN1Cc1ccc(OC)cc1 (centres undefined) | / | . | / | . | / | /
SMILES | GLD-1 RNA inh | Mcl1 Noxa PPI | MCL1-BIM inh | Mcl1-Bid inh | Bcl-xL primary | Bim-Mcl-1
COc1cc2c(=O)n(Cc3ccccc3)c(=O)n(CC(=O)NCc3ccco3)c2cc1OC | / | . | / | 52 | / | .
CN(C)c1ccc(C(CNC(=O)c2ccccc2Br)c2c[nH]c3ccccc23)cc1 (centres undefined) | . | 77.5 | . | . | . | .
Cc1ccc(Oc2ccc(NC(=O)C3=CC=CN4CCS(=O)(=O)N=C34)cc2)cc1 | . | / | . | / | . | /
CCOC(=O)C1=C(O)/C(=C\c2ccc(CNS(=O)(=O)c3ccc(Br)cc3)o2)N=C1C | . | 57.0 | . | . | . | .
CCCCN1C(=O)N(C)C2C1N(C)C(=O)N2CCCC (centres undefined) | . | 63 | . | . | . | /
O=C(Nc1ncn[nH]1)c1cccc(F)c1 | . | / | . | / | . | /
Cc1cc(C)n(Cc2cccc(F)c2)c(=O)c1C#N | . | . | . | 96 | . | .
COc1cccc(/C=N/NC(=O)c2ccncc2)c1OC(=O)c1ccc(Br)cc1 | . | / | . | / | 34.0 | /
CC(C)(C)CNC(=O)c1cccc2c1C(=O)c1ccc(N3CCCC3)cc1S2(=O)=O | 31.6 | / | / | / | / | /
COc1ccc(C(=O)N2CCCC(N3CCN(c4ccccc4F)CC3)C2)c(OC)n1 (centres undefined) | . | / | . | / | . | /
CCN(CC)C(=O)c1sc(NC(=O)c2cc(-c3ccc(C)s3)nc3ccccc23)c(C(=O)OC)c1C | . | 60.8 | . | . | . | .
Cc1cccc(NC(=O)C2CCN(c3nc(C)cc(C)n3)CC2)c1 | . | . | . | 94 | . | .
C[C@@H]1CCC[C@@]2(O[C@@H](CCO)C[C@H](O)[C@H]2O)O1 | . | / | . | / | . | /
CCN(CC)CCNC(=O)CCCCn1c(=S)[nH]c2c([nH]c3ccc(OC)cc32)c1=O | . | 61 | . | . | . | .
CCOC(=O)Cc1csc(NC(=O)c2c(O)c3c(n(CC(C)C)c2=O)CCCC3)n1 | . | . | . | . | . | /
CCN1CCN(CC(=O)Nc2cc3c(cc2C(C)=O)OCO3)CC1 | . | . | . | 58.5 | . | .
COc1ccc(N)cc1-n1c(C)ccc1C | . | . | 46 | . | 38 | .
Cc1cccn2c(=O)c3cc(C(=O)NC4CCS(=O)(=O)C4)n(Cc4ccccc4)c3nc12 (centres undefined) | . | / | . | / | . | /
CCOC(=O)c1ccc(S(=O)(=O)NCC(c2ccc(N(C)C)cc2)c2c[nH]c3ccccc23)cc1 (centres undefined) | . | . | . | . | . | .
Cc1ccc(S(=O)(=O)NCC(=O)N(CC(=O)NCc2ccco2)C2CCCC2)cc1 | . | / | . | / | . | /
CC(C)CCn1nnnc1CN1CCN(C(=O)c2ccco2)CC1 | . | / | . | / | . | /
CCOc1ccc(NC(=O)CN(C)C(=O)c2c(C)nn(-c3ccc(F)cc3)c2Cl)cc1OCC | . | / | . | / | . | /
CNc1cnn(-c2ccccc2)c(=O)c1Cl | . | . | . | . | . | .
Cc1nc2ccccn2c1-c1ccnc(=S)[nH]1 | . | 57 | . | . | . | /
COc1ccc(COC(=O)c2cccc(S(=O)(=O)N3CCN(C(C)=O)CC3)c2)cc1F | . | / | . | / | . | /
COC(=O)[C@@]12OC[C@]34[C@H]([C@@H](O)[C@@H]1O)[C@@]1(C)C(=O)C(O[C@@H]5OC(CO)[C@@H](O)[C@@H](O)[C@@H]5O)=C[C@@H](C)[C@@H]1C[C@H]3OC(=O)[C@H](OC(=O)/C=C(\C)C(C)(C)OC(C)=O)[C@@H]24 (some centres undefined) | . | / | . | / | . | /

Screening data deposited in PubChem by several laboratories.
